Laboratory results as given in the supplement of paper PMC11732987, “Enantioselective OTUD7B fragment discovery through chemoproteomics screening and high-throughput optimisation” (Communications Chemistry, 2025).

Assays:
Assay in all cases: log2 ratio of Biotin-Ahx-Ub-VS probe labelling (fragment/DMSO); higher = less target engagement (more negative = stronger competition), active = hit call of the paper (q ≤ 0.05, log2 ratio ≤ -1)
Settings in all cases: compound concentration: 200 uM; treatment time: 3 h
USP9X = USP9X (UniProt Q93008)
Method in brief: (§1)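 In triplicate, 495 µg of HEK293T lysate per sample was incubated with fragment at 200 µM or vehicle for 3 h. Biotin-Ahx-Ub-VS was then added to 0.5 µM final for 1 h, and labelled DUBs were captured with NeutrAvidin, digested with LysC and trypsin, and measured by diaPASEF LC-MS/MS. Data are average log2 fragment/vehicle ratios by unpaired t-test from global-median-normalised Spectronaut label-free quantities, restricted to proteins with ≥2 unique peptides.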

UniProt O00487 = target: UniProt O00487
Method in brief: as §1

UniProt O00507 = target: UniProt O00507
Method in brief: as §1

UniProt P51784 = target: UniProt P51784
Method in brief: as §1

UniProt Q5T2D3 = target: T1, UniProt Q5T2D3
T1 sequence (whole entry): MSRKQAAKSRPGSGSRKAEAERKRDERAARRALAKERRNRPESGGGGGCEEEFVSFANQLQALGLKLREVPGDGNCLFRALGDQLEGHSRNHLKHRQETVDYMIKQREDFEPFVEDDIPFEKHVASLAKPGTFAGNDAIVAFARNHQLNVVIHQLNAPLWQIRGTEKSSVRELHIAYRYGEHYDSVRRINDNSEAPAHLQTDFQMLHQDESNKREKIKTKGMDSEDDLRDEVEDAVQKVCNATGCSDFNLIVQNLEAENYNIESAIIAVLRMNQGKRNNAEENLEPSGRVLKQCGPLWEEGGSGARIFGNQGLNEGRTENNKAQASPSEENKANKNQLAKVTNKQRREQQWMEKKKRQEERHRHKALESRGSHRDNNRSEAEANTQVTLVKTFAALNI
Method in brief: as §1

UniProt Q8TE49 = target: T2, UniProt Q8TE49
T2 sequence (whole entry): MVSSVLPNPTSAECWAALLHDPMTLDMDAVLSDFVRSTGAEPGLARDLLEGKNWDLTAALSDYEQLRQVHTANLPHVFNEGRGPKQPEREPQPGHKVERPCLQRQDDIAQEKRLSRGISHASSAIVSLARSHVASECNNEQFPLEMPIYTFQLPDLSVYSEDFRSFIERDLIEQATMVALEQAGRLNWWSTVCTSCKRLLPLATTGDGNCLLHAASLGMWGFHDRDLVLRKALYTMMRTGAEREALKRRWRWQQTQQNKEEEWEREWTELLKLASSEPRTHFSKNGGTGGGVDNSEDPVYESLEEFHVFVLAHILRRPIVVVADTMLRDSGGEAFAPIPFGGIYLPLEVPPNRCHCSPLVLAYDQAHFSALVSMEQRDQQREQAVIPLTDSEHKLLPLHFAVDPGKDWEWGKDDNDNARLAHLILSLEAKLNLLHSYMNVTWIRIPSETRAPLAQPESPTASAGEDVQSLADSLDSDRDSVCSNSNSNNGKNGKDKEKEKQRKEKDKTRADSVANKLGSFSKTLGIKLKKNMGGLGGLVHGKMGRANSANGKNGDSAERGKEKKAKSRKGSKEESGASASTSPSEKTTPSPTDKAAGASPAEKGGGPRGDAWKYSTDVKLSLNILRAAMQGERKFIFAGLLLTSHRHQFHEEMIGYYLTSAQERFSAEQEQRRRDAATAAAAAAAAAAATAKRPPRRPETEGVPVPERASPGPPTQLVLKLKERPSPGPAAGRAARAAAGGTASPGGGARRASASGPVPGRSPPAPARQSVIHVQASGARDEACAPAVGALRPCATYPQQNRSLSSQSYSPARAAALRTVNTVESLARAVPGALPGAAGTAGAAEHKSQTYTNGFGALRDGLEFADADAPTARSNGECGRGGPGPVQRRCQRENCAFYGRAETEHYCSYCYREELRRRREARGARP
Method in brief: as §1

UniProt Q9P2H5 = target: T3, UniProt Q9P2H5
T3 sequence (whole entry): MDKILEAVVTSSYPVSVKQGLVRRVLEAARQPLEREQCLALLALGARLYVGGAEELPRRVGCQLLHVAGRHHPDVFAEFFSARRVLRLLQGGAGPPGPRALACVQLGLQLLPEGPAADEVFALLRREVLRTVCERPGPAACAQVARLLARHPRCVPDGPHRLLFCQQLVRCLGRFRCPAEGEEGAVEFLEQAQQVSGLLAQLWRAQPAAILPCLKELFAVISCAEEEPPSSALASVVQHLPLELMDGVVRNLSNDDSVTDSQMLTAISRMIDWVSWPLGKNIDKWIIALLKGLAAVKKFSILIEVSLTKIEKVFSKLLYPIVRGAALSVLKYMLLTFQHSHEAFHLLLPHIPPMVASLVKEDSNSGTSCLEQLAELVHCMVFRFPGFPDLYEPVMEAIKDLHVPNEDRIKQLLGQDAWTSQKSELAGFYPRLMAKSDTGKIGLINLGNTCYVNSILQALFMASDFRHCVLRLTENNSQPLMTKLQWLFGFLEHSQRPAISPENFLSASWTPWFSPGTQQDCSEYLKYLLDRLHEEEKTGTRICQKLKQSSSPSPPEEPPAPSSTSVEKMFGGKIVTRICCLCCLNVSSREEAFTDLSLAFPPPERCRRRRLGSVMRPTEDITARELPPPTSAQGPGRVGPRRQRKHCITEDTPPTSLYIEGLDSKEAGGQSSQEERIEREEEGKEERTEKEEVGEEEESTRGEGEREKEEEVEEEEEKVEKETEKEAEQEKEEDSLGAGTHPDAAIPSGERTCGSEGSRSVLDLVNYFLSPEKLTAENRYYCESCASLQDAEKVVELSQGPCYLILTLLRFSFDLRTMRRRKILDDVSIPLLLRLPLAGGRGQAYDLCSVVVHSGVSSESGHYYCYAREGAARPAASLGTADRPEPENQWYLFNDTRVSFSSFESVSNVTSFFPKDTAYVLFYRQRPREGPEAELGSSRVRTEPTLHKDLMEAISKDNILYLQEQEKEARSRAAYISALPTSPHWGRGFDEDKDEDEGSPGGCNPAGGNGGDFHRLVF
Method in brief: as §1

UniProt Q9UGI0 = target: T4, UniProt Q9UGI0
T4 sequence (whole entry): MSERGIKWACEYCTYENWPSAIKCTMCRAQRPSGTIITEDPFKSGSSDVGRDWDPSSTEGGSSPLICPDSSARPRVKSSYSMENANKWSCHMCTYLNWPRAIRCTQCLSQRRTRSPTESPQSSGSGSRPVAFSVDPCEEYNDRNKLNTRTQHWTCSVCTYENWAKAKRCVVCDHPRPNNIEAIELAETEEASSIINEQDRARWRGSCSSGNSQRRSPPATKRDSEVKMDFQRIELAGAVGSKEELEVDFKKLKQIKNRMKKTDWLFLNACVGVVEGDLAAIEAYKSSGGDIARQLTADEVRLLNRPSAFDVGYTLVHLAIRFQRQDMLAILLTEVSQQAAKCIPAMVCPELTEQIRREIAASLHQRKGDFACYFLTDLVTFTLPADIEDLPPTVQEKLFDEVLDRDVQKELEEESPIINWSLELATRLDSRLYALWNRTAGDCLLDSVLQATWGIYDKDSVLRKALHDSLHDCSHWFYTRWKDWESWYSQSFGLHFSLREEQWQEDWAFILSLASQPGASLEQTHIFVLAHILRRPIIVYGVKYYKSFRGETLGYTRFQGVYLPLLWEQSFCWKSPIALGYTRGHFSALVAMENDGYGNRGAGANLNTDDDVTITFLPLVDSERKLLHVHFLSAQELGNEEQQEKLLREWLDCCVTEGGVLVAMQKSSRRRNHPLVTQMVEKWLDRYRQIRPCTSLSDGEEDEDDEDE
Method in brief: as §1

YOD1 = target: T5, YOD1 (UniProt Q5VVQ6)
T5 sequence (whole entry): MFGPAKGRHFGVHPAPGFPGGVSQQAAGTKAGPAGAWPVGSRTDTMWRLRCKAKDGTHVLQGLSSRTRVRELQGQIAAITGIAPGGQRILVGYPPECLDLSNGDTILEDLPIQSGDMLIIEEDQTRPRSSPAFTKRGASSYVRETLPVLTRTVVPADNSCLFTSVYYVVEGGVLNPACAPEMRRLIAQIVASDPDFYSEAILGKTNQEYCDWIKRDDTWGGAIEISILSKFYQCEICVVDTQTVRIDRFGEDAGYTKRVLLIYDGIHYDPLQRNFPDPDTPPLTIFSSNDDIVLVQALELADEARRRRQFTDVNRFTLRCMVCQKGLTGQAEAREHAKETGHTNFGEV
Method in brief: as §1

Measured: log2 ratio of Biotin-Ahx-Ub-VS probe labelling

USP9X, sequence (Q93008 whole entry, the tested form may be a part): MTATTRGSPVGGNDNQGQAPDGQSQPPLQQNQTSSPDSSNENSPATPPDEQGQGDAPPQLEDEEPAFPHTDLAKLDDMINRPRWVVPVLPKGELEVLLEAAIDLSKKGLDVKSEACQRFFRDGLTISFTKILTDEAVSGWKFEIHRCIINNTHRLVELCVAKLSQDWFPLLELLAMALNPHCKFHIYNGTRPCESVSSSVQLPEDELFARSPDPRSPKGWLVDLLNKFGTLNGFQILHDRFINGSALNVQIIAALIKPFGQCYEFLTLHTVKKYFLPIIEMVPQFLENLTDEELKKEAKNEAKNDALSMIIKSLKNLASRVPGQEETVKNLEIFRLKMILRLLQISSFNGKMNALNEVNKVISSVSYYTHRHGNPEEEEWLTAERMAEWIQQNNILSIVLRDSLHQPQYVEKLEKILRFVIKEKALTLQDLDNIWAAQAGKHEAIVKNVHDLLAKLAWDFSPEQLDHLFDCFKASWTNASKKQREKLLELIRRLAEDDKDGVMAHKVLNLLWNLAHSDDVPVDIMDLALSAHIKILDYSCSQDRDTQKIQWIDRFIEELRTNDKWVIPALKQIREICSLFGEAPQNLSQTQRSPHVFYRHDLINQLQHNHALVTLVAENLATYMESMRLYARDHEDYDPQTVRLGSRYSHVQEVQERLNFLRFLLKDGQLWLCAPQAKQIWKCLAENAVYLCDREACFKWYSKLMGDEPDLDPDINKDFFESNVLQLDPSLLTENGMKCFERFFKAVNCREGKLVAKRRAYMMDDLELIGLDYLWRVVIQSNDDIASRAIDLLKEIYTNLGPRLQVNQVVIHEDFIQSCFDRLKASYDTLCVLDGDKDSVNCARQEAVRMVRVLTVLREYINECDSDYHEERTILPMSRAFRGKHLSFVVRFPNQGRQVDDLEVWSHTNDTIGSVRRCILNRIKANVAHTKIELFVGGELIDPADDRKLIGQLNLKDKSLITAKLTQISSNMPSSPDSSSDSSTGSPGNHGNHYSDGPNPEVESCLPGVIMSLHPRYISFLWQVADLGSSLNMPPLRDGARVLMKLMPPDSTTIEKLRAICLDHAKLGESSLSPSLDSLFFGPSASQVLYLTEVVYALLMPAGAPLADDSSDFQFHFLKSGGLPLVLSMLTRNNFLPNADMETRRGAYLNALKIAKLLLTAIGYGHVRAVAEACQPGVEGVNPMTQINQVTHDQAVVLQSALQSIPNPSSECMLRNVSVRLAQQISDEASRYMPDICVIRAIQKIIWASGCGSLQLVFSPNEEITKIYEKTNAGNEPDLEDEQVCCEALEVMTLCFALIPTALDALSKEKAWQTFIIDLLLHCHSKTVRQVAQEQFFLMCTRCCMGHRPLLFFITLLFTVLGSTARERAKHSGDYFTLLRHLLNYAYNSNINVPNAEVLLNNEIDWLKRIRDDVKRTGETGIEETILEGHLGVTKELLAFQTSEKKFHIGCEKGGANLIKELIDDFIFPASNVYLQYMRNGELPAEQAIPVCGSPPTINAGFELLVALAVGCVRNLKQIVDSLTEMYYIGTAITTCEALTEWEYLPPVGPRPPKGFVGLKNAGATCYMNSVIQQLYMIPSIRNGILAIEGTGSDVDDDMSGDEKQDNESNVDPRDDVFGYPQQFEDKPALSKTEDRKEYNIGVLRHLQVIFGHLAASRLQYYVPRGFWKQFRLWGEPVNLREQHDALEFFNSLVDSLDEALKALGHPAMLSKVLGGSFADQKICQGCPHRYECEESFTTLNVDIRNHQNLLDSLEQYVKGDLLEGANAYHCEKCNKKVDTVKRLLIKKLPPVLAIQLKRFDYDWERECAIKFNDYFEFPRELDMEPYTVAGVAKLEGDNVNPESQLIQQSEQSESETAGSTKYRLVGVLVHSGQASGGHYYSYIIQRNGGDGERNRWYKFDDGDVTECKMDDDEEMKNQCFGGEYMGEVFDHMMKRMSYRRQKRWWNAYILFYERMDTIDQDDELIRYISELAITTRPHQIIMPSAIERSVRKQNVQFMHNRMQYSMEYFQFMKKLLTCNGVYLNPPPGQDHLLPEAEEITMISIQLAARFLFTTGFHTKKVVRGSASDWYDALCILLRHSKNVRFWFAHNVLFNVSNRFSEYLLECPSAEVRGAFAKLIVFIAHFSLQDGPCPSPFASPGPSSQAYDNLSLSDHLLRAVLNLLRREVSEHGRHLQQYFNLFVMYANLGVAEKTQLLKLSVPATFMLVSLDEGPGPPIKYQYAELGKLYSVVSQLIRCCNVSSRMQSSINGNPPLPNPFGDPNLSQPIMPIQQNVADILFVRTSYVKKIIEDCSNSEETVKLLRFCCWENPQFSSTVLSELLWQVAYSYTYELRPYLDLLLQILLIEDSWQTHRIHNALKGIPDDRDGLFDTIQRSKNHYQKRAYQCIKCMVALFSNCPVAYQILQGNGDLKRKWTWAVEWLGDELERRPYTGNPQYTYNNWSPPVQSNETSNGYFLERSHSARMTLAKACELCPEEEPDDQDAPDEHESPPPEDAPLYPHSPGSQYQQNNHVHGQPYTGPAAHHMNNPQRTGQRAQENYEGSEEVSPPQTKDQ
UniProt O00507, sequence (O00507 whole entry): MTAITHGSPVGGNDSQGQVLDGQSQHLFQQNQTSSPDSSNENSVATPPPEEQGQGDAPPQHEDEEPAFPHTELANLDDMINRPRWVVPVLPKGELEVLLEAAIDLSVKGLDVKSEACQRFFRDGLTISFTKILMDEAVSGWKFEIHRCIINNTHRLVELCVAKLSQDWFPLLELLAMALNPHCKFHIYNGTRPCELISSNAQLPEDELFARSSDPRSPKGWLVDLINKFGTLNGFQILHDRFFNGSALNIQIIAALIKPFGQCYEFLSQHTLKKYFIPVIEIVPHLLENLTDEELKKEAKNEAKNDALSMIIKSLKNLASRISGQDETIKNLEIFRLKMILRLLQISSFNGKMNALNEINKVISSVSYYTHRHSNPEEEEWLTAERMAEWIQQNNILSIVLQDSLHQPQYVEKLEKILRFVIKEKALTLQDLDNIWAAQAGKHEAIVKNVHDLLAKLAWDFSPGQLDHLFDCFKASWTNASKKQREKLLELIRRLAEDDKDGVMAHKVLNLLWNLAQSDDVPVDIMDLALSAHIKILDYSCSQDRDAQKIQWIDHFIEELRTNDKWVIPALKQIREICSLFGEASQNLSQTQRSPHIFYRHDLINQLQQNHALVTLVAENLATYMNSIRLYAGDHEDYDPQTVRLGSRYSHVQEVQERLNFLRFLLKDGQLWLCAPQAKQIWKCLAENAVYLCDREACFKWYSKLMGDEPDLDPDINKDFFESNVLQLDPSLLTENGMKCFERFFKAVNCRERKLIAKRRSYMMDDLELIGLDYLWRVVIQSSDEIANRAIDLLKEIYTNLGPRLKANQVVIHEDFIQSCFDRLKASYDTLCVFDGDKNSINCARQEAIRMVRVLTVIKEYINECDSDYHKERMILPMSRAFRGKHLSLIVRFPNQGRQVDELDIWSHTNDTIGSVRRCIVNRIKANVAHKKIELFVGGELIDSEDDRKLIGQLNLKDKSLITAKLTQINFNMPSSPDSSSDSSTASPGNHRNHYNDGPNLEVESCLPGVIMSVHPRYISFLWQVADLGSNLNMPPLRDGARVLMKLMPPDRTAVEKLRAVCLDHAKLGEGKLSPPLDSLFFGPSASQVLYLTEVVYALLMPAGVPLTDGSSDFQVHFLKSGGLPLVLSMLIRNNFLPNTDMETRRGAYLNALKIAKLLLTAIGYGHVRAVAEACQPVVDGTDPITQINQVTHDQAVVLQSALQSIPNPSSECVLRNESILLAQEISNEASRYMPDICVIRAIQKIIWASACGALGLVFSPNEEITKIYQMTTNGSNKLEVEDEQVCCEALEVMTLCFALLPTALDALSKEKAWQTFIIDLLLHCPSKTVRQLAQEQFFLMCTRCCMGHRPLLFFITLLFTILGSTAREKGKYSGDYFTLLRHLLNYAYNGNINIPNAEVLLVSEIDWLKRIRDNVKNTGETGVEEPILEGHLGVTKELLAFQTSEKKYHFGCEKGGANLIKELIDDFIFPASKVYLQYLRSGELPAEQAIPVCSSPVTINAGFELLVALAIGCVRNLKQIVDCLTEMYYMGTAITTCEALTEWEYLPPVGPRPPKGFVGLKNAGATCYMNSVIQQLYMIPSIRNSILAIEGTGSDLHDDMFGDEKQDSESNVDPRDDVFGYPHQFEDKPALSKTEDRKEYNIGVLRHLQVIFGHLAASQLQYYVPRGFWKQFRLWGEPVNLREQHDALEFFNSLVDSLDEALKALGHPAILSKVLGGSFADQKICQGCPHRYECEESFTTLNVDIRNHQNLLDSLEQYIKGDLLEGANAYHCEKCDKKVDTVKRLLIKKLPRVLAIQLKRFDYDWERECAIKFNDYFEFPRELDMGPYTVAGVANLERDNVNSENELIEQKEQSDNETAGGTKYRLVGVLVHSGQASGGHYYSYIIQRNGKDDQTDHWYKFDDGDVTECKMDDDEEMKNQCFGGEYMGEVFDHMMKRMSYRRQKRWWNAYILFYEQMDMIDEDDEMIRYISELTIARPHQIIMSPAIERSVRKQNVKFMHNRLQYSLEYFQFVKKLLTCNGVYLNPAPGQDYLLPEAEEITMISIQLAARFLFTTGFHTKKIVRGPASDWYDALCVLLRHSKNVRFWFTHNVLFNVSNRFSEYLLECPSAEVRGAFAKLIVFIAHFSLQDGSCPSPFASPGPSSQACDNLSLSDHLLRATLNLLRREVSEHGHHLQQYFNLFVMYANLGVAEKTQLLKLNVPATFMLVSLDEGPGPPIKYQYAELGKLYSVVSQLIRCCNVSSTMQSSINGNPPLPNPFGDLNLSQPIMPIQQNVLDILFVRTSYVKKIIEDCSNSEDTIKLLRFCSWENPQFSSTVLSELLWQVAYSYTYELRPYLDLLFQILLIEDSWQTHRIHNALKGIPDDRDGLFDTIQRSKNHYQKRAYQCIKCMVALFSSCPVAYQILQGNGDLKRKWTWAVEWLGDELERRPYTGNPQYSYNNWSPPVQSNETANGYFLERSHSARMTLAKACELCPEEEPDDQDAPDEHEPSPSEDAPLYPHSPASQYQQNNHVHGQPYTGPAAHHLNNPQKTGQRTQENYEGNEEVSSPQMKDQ

Cl.O=C(CCl)N1CCn2ncc(O)c2C1
active: UniProt Q8TE49 -2.17 | UniProt Q9UGI0 -1.92
inactive: USP9X -0.396 | UniProt O00487 -0.395 | UniProt O00507 -0.112 | UniProt P51784 -0.0869 | UniProt Q5T2D3 -0.448 | UniProt Q9P2H5 -0.541 | YOD1 -0.272
